From PubChem BioAssay (NCI)
This is part of a sample that, as a whole, favours compounds with a hit. Of some 83,000 tested, about 20% had one in any assay.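 Note: values are percent growth. 100 is the growth of untreated cells, values between 100 and 0 indicate rising inhibition; between -100 and 0 indicates cell death.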 A number with no mark means an inactive call. Activity calls are given as the source filed them. Rule for the calls: active = growth percent below 10; inactive = the rest.

Test system: A498 renal
Assay: NCI-60 one-dose screen, 48 h (100 = growth as untreated, 0 = no growth, -100 = all killed)
Conditions: 10 µM unless noted

SMILES	growth
CCOC(=O)c1cnn(-c2nc(-c3ccc(F)cc3)c(C#N)c(N3CCOCC3)n2)c1N	71.3%
Cc1c(O)c(=O)ccn1-c1nc2ccccc2s1	95.8%
Nc1ccc(C2=NN(C(=O)c3cc(-c4ccc(Cl)cc4)nc4ccccc34)C(c3ccc(Cl)cc3)C2)cc1 (configuration not stated)	31.1%
COc1ccc2nc(-c3ccc(OC)c(OC)c3)cc(-c3nnc(SCC(=O)Nc4ccc(C(C)=O)cc4)o3)c2c1	93.6%
CNCc1cccc2c1OCCOCCOCCN(CCN1CCOCC1)S(=O)(=O)c1ccc(cc1)-c1cnc(N)c(n1)C(=O)N2	44.4%
COc1cc(C2=NN(C(C)=O)C(c3cccc(Nc4ccnc5cc(C(F)(F)F)ccc45)c3)C2)cc(OC)c1OC (configuration not stated)	60.3%
CC(C)CSc1nc(Nc2ccccc2)c(C#N)c(-c2ccc(F)cc2)n1	-0.717% (active)
CNc1cccc2c1C(=O)c1cccc(N)c1C2=O	65%
NC(=O)c1ccc(C2C3=C(CCCC3=O)OC3=C2C(=O)c2ccccc2C3=O)cc1 (configuration not stated)	131%
C=CCn1c(SCC(=O)Nc2ccc(C(=O)/C=C/c3ccc(Cl)cc3)cc2)nnc1-c1cc(OC)c(OC)c(OC)c1	82.5%
C=C1C(=O)O[C@H]2[C@H]1CC/C(C=Nc1c(N)cc(F)cc1Br)=C\CC[C@@]1(C)O[C@@H]21	119%
COc1cc(-c2csc(NC(=O)Nc3ccc(Cl)cc3)n2)cc(OC)c1OC	21.7%
COc1ccc(C(=O)c2cc(OC)c(C)c(OC)c2)cc1OC(=O)CCl	78.5%
Nc1c(C(=O)Nc2cccc3ccccc23)sc2nc3c(cc12)COCC3	54.2%
CN(C)C(CNc1oc(-c2cccc3ccccc23)nc1C#N)c1ccco1 (configuration not stated)	107%
Cc1cnc(-c2ccc(-c3ccc(NC(=O)Nc4c(F)cc(F)cc4F)cc3F)c3c2C(=O)NC3)[nH]1	22.4%
COc1ccc(-c2cc(C(=O)N3N=C(c4ccc(N)cc4)CC3c3ccc(OC)cc3)c3cc(OC)ccc3n2)cc1 (configuration not stated)	71.3%
COc1cc([C@H](C)c2ccc3ccccc3c2)cc(OC)c1OC	12.7%
O=c1nc(-c2ccccc2)c2cc(-c3ccc(N4CCCC4)nc3)ccc2[nH]1	46.6%

SMILES	growth
Cc1cccc2nc3c(n12)C(=O)C(=O)c1ccccc1-3	81.3%
CC(=O)Nc1c(C(=O)Nc2ccccc2)sc2nc3c(cc12)C(OC(C)=O)CCC3 (configuration not stated)	-1.22% (active)
CCN1CCN(c2ccc(NC(=O)Nc3nc4ccc(-c5ccccc5OC)cc4s3)cc2)CC1	70.2%
Cc1cc(Cl)cc(CN(Cc2ccccc2)Cc2c(O)ccc3ccccc23)c1O	76.6%
COC1=CC=CC2(OC)C3(O)CCCc4cccc(c43)N3C(=O)COC132 (configuration not stated)	98.4%
C=C1C(=O)O[C@H]2[C@H]1CC/C(COC(=O)N1CCC[C@H]1C(=O)Nc1ccc(OC)c(C(N)=O)c1O)=C\CC[C@@]1(C)O[C@@H]21	87.9%
Cc1cc(C)nc(NS(=O)(=O)c2ccc(Nc3ccc4c5c(n(CCCN(C)C)c(=O)c4c3)-c3ccccc3C5=O)cc2)n1	90.7%
COc1cc(NC(=O)c2cc(O)c(C/C=C(\C)CCC=C(C)C)c(O)c2)cc2c1O[C@]1(C)CC[C@@H](O)C(C)(C)[C@H]1C2	-29.2% (active)
CCCCCCN1C(=O)CN=C1Nc1ccc2cc3ccc(NC4=NCC(=O)N4CCCCCC)cc3nc2c1	104%
Nc1ccc(C2=NN(C(=O)c3cc(-c4ccc(Cl)cc4)nc4ccccc34)C(c3ccccc3)C2)cc1 (configuration not stated)	30%
CN(CCC#N)C(=O)Nc1ccccc1	90.4%
C=C(C)[C@@H]1CC[C@]2(C(=O)OCCCC[P+](c3ccccc3)(c3ccccc3)c3ccccc3)CC[C@]3(C)[C@H](CC[C@@H]4[C@@]5(C)CC[C@H](OC(=O)C(Cl)Cl)C(C)(C)[C@@H]5CC[C@]43C)[C@@H]12	-58.9% (active)
CSc1cccc(NC(=O)Nc2nc3c(C)cccc3s2)c1	106%
O=C(O)c1cn(C2CC2)c2cc(N3CCN(Cc4nnc(Nc5ccccc5)o4)CC3)c(F)cc2c1=O	92.2%
O=C1CS/C(=N/c2nnc(-c3ccc(O)cc3)s2)N1	108%
COc1ccc2c(c1)C1(C(=O)N2)C(C#N)=C(c2ccccc2)Nc2c1c(-c1ccccc1)nn2-c1ccccc1 (configuration not stated)	50.1%
CCN1CCC[C@H]1c1cc(O)c2c(c1OC)C[C@H]1C[C@H]3[C@H](N)C(=O)C(C(N)=O)=C(O)[C@@]3(O)C(=O)C1=C2O	-14.7% (active)
O=C(/C(=C/c1ccc([N+](=O)[O-])cc1)SCc1ccccc1)c1ccc(Cl)cc1	76.5%
